PL biosyn Enam = blocks phospholipid synthesis in CHO cells, Enamine compounds; ZR-82 CHO cells, pyrene fatty acid UV survival, CellTiter Blue; peroxisome-deficient CHO-K1 mutant line; plus DGAT-1, DGAT-2 and ACAT inhibitors; calls only at 10 µM; 20,000 compounds, 0.4% hits;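 active means cell survival signal 2 SD away from solvent-only control wells, confirmed on one or two retests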;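 further: 3 h compound exposure then viability read about one day after UV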
Calls only; n = inactive; + = active, no number. The sample as a whole holds a higher share of hits than the screen did.

SMILES	PL biosyn Enam
COc1cc(/C=N/Nc2n[nH]c(=O)[nH]c2=O)cc(OC)c1OC	n
c1ccc2cc(OCc3nc4ccccc4[nH]3)ccc2c1	n
NC(=O)c1c(NC(=O)C2CCC2)sc2c1CCCC2	n
S=c1[nH]nc(Cc2cccc3ccccc23)n1/N=C/c1ccc(-c2ccccc2)cc1	n
Cc1ccc(-c2csc(N3CCCC3=O)n2)s1	n
CCN1C(=Cc2cc(C)[n+](CCO)c(C)c2)Sc2ccccc21	n
OCCCNc1ncnc2sccc12	n
COc1ccc2c(-c3ccccc3)cc(Oc3ccc(Br)cc3Br)nc2c1	n
CC1(c2ccc3c(c2)OCO3)NC(=O)NC1=O (stereo not given)	n
Fc1ccc(NC(=S)Nc2ccc(Cl)c(C(F)(F)F)c2)cc1Cl	n
O=C(NNc1ccnc2cc(Cl)ccc12)c1ccc(=O)[nH]n1	n
CN1/C(=C\C=Nc2c(F)c(F)c(F)c(F)c2F)C(C)(C)c2ccccc21	n
S=c1[nH]nc(-c2ccc(Cl)cc2Cl)n1/N=C/c1cccc(Cl)c1Cl	n
CN(C)C(CNc1ncnc2sccc12)c1cccs1 (stereo not given)	n
ClC1(Cl)CC1CNc1ncnc2sccc12 (stereo not given)	+
N=C(N)N=Nc1c(O)[nH]c2ccccc12	n
O=C1NC(=S)N/C1=C\c1ccc2c(c1)OCO2	n
C=CCN1C(=O)/C(=N\N=C\c2c[nH]c3ccccc23)c2ccccc21	+
S=C(NN=C1C2CC3CC(C2)CC1C3)Nc1ccc(Cl)c(Cl)c1	n
Clc1ccc(Cl)c(N=C2N=C(Nc3cc(Cl)ccc3Cl)c3ccccc32)c1	n
Fc1ccc(NC(=S)NC2CCC(NC(=S)Nc3ccc(F)cc3)CC2)cc1 (stereo not given)	n
FC(F)n1c(=S)n(C(F)F)c2ccccc21	n
C=CCN(Cc1cccs1)c1ncnc2sc3c(c12)CCCC3	n
CCOC(=O)c1c(C)[nH]c(C)c1C(=O)COC(=O)c1cc2c(s1)CCC2	n
FC(F)Sc1ccc(NC(=S)NC2CCC(NC(=S)Nc3ccc(SC(F)F)cc3)CC2)cc1 (stereo not given)	n
SMILES	PL biosyn Enam
S=C(NNc1ccnc2cc(Cl)ccc12)NC1CCCCC1	n
NC(c1cc(Cl)cc([N+](=O)[O-])c1O)P(=O)(O)O (stereo not given)	n
O=C1NC2(Oc3ccccc31)C(=O)Nc1ccccc12 (stereo not given)	n
Cc1cc(=S)[nH]c2ccccc12	n
CN1/C(=C\C=Nc2ccccc2I)C(C)(C)c2ccccc21	n
NC(=O)c1ccsc1NC(=O)CSc1nnc(-c2cccs2)n1C1CC1	n
O=[N+]([O-])c1ccc(/C=C2\CCCC=C2N2CCOCC2)s1	n
O=C1/C(=N/NC(=O)C2CC2)c2cccc3cccc1c23	n
O=S(=O)(N/N=C/c1c[nH]c2ccccc12)c1ccc(Br)cc1	n
O=C1Nc2ccc([N+](=O)[O-])cc2C12NNc1ccccc1O2 (stereo not given)	+
O=c1c2cc([N+](=O)[O-])ccc2oc2ccc([N+](=O)[O-])cc12	n
O=S(=O)(Nc1ccc2c(c1)CCC2)c1ccc(Br)cc1	+
FC(F)n1c(-c2ccccc2)c(-c2ccccc2)n(C(F)F)c1=S	+
O=P(OC(c1ccccc1)C(Cl)(Cl)C(F)(F)F)(c1ccccc1)c1ccccc1 (stereo not given)	n
CN1/C(=C\C=Nc2ccccc2N)C(C)(C)c2ccccc21	+
CCC(CO)[n+]1c(C)cc(C=C2Sc3ccccc3N2Cc2ccccc2)cc1C (stereo not given)	+
